A short description of assay [1]: Nuclear factor erythroid 2-related factor 2/antioxidant responsive element (Nrf2/ARE) small molecule agonists: luciferase reporter gene qHTS assay in human keratinocytes (AID 1919969; further: nearly all actives have a fitted effect of over 35% in size; further: potency means the concentration at half of the fitted maximal effect). (In a reporter assay the amount or activity of a reporter protein is the signal.)
For assay [2], the target named is Gonadotropin-releasing hormone receptor (Homo sapiens) (UniProt P30968). Kind of assay: Human gonadotropin-releasing hormone receptor (GnRHR) small molecule agonists, calcium flux assay in GnRHR-HEK293 cells (AID 1920063). Further: nearly all actives have a fitted effect of over 35% in size. The method, boiled down: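 Compounds dissolved in DMSO are pin-transferred onto dye-loaded GnRHR-HEK293 cells, which were seeded 18 h before at 37 C/5% CO2. Calcium signal is read as fluorescence intensity at 1 s intervals for 3 min.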
On the technique in general: Calcium flux is commonly read through the fluorescence of an indicator in the cells.

In assay [3] the target is KiSS-1 receptor (Homo sapiens) (UniProt Q969F8). Kind of assay: Human kisspeptin (KISS1R) small molecule agonists, calcium flux assay in KISS1R-HEK293 cells (AID 1920064; active means well fitted activation curve with a large enough effect in the repeat runs). The method, boiled down: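 Cell line: HEK293, stable human KISS1R. Dye loading 1 h at 37 C after 18 h culture. Read: kinetic fluorescence, 480/540 nm, 3 min at 1 s intervals.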
A short description of assay [4]: G protein-coupled receptor (GPCR) small molecule agonists, calcium flux assay: HEK293 wild type cell line counter screen (AID 1920065). The method, boiled down: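 Tox21 10K compounds, 15 concentrations each in triplicate, pin-transferred in DMSO onto dye-loaded cells; kinetic read at 480/540 nm for 3 min, 1 s intervals.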
The nature of assay [5]: p53 small molecule agonists, cell-based qHTS assay with rat liver microsomes (AID 1963578). The method, boiled down: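 Agonist mode in p53RE-bla reporter cells, with compounds co-incubated 16 h at 37 C alongside 0.5 mg/mL rat liver microsomes and 0.5 mg/mL NADPH (final), followed by a 2 h LiveBLAzer detection step.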
On the technique in general: In qHTS, concentration-response curves come from the screen itself.

Assay [6] in a line: p53 small molecule agonists, cell-based qHTS assay with human liver microsomes: qHTS cell viability counter screen (AID 1963579). Further: nearly all actives have a fitted effect of over 45% in size. The method, boiled down:
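Metabolically activated exposure: compounds, human liver microsomes and NADPH (0.5 mg/mL final apiece) were added to p53RE-bla cells seeded 5 h earlier, left 16 h at 37 C, and then assessed for viability by CellTiter-Glo luminescence.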

Assay [7] is described as follows: p53 small molecule agonists, cell-based qHTS assay with rat liver microsomes: qHTS cell viability counter screen (AID 1963580). Further: nearly all actives have a fitted effect of over 45% in size. The method, boiled down:
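Cytotoxicity counter screen: intracellular ATP measured by CellTiter-Glo luminescence in the same wells as the beta-lactamase reporter read, on HCT-116 p53RE-bla cells exposed 16 h at 37 C to compounds with rat liver microsomes and NADPH, each 0.5 mg/mL final.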

Assay [8] can be described thus: p53 small molecule agonists, cell-based qHTS assay: qHTS cell viability counter screen (AID 1963581). Further: nearly all actives have a fitted effect of over 45% in size. The method, boiled down:
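ATP content measured by luminescence in HCT-116 p53RE-bla cells treated 16 h at 37 C, same wells as the reporter screen.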

Assay [9] is described as follows: p53 small molecule agonists, cell-based qHTS assay (AID 1963582; active means well fitted activation curve with a large enough effect in the signal ratio in the repeat runs, not every such curve was filed as active; the % refers to the signal ratio). The method, boiled down: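 16 h compound exposure (37 C) of p53 response element–bla cells, preceded by 5 h recovery at 37 C/5% CO2; read-out via LiveBLAzer B/G FRET substrate, 2 h RT, fluorescence intensity.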
Assay [10] has as its target 5-hydroxytryptamine receptor 2A (Homo sapiens) (UniProt P28223). The experiment in a line: 5-hydroxytryptamine receptor 2A (HTR2A) small molecule antagonists, cell-based qHTS assay (AID 1963586). Further: nearly all actives have a fitted effect of over 45% in size. The method, boiled down: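 CHO cells stably expressing human HTR2A were plated for 18 h at 37 C, then loaded with calcium dye for 1 h. Compounds were preincubated 5 min at room temperature before DOI (4 nM solution) was added. Kinetic fluorescence was read for 3 min.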

For assay [11] the target is unchanged. The experiment in a line: 5-hydroxytryptamine receptor 2A (HTR2A) small molecule agonists, cell-based qHTS assay (AID 1963587). Further: nearly all actives have a fitted effect of over 30% in size. The method, boiled down:
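CHO cells stably expressing human HTR2A, plated 18 h, loaded with calcium dye 1 h at 37 C. Agonist mode: compounds added and intracellular calcium fluorescence recorded kinetically for 2 min at 1 sec intervals.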

Assay [12] concerns the target Muscarinic acetylcholine receptor M1 (Homo sapiens) (UniProt P11229). Kind of assay: Cholinergic receptor muscarinic 1 (CHRM1) small molecule antagonists, cell-based qHTS assay (AID 1963588). Further: nearly all actives have a fitted effect of over 40% in size. Further: potency means the concentration at half of the fitted maximal effect. The method, boiled down:
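Compounds were tested at 15 concentrations in three independent runs. Dye-loaded CHRM1-CHO cells were exposed 5 min at room temperature before stimulation by acetylcholine added at 50nM. Intracellular calcium was read kinetically on FDSS for 3 min.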

For assay [13] the target is unchanged. Kind of assay: Cholinergic receptor muscarinic 1 (CHRM1) small molecule agonists, cell-based qHTS assay (AID 1963589). Further: nearly all actives have a fitted effect of over 35% in size. The method, boiled down: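 Homogeneous fluorescence calcium flux, agonist mode. Human M1-expressing CHO cells; compound dosed at 15 concentrations, three independent runs; signal sampled every 1 sec.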
Assay [14] in a line: cAMP Responsive Elements (CRE) small molecule agonists, cell-based qHTS assay (AID 1963590). The method, boiled down:
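HEK 293T cells stably bearing CRE-bla were plated at 2,000 cells per well and rested 18 h. Compounds, positive controls or DMSO were added for 3 h at 37 C. LiveBLAzer B/G substrate was then loaded for 2 h at room temperature.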

Assay [15] in a line: cAMP Responsive Elements (CRE) small molecule antagonists, cell-based qHTS assay (AID 1963591; active means well fitted inhibition curve with a large enough effect in the signal ratio in the repeat runs, not every such curve was filed as active; the % refers to the signal ratio). The method, boiled down: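 First, CRE-bla HEK293T cells settled 18 h at 37 C. Next, compound and 0.25 uM final NKH477 were applied for 3 h. Last, LiveBLAzer B/G substrate was loaded for 2 h at room temperature.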
Assay [16] has as its target Beta-2 adrenergic receptor (Homo sapiens) (UniProt P07550). The experiment in a line: Adrenergic beta2 receptor (ADRB2) small molecule antagonists, cell-based qHTS assay (AID 1963592). Further: series mostly up to about 92 µM; nearly all actives have a fitted effect of over 50% in size. The method, boiled down:
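Assay format: CHO-ADRB2 cells, 18-20hr seeding at 37C/5% CO2, then compound plus 1nM isoproterenol agonist mix for 0.5hr RT. Homogeneous time-resolved fluorescence cAMP detection after 1hr, expressed as 665/615 nm ratio.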

The target is the same in assay [17]. The experiment in a line: Adrenergic beta2 receptor (ADRB2) small molecule agonists, cell-based qHTS assay (AID 1963593).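 Further: CHO cells stably overexpressing human ADRB2.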 The method, boiled down: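 CHO cells stably over-expressing ADRB2 were plated overnight at 37C, then dosed with compounds plus a stimulation mix containing 100uM IBMX and 25uM Ro-20-1724 for 0.5hr at room temperature. cAMP was measured by HTRF competition, 1hr.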

The target of assay [18] is D(2) dopamine receptor (Homo sapiens) (UniProt P14416). Kind of assay: Dopamine D2 receptor (DRD2) small molecule antagonists, cell-based qHTS assay (AID 1963595; active means well fitted inhibition curve with a large enough effect in the signal ratio in the repeat runs, with a control signal flat; the % refers to the signal ratio). The method, boiled down: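 HEK293 cells stably expressing DRD2, preincubated with 0.1 mM Ro20-1724 and compounds 10 min, were stimulated with 200 nM NKH477 plus 12 nM quinpirole for 30 min at room temperature; cAMP measured by HTRF (665/620 nm).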

The nature of assay [19]: p53 small molecule agonists, cell-based qHTS assay with human liver microsomes (AID 1963577).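 Further: p53 response element beta-lactamase reporter cells with liver microsomes plus NADPH.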 The method, boiled down:
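In this qHTS, p53 response-element beta-lactamase cells receive test compound together with a microsome/NADPH activating system (0.5 mg/mL final each) and are incubated 16 h at 37 C before LiveBLAzer fluorescence detection.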

Assay [20] addresses D(2) dopamine receptor (Homo sapiens) (UniProt P14416). Kind of assay: Dopamine D2 receptor (DRD2) small molecule agonists, cell-based qHTS assay (AID 1963594). Further: nearly all actives have a fitted effect of over 35% in size. The method, boiled down:
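HEK293 cells stably expressing human DRD2, pre-treated with PDE inhibitor Ro20-1724 (0.1 mM final) and compound 10 min at room temperature, then stimulated with NKH477 (200nM […]) for 30 min. cAMP read by HTRF (665/620 nm).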

Structures are written as SMILES. Results filed as inconclusive are left out. A structure can be active in one record and inactive in another. Calls of active or inactive are those of the source. Unless noted, the call rests on the fitted dose curve.

Chain of Gonadotropin-releasing hormone receptor (Homo sapiens) (P30968 whole entry, looked up): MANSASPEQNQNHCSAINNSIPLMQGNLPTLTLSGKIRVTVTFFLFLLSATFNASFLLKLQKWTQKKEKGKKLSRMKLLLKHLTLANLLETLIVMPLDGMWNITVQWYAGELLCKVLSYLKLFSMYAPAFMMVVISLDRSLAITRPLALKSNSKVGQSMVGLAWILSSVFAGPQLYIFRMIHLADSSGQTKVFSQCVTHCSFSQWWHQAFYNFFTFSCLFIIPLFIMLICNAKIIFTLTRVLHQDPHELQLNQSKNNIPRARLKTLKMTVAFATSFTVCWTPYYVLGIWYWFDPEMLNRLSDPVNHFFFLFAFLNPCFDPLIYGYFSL
Chain of Beta-2 adrenergic receptor (Homo sapiens) (P07550 whole entry, looked up): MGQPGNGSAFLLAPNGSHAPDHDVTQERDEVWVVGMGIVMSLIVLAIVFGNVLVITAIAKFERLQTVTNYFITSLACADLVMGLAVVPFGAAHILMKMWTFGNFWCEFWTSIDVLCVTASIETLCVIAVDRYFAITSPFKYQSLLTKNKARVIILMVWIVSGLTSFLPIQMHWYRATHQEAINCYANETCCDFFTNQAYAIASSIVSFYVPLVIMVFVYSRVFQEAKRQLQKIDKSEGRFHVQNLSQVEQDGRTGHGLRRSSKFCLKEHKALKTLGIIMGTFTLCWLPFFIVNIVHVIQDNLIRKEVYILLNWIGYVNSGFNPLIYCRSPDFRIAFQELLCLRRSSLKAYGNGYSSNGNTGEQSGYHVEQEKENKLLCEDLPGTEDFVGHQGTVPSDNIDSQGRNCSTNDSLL
Chain of D(2) dopamine receptor (Homo sapiens) (P14416 whole entry, looked up): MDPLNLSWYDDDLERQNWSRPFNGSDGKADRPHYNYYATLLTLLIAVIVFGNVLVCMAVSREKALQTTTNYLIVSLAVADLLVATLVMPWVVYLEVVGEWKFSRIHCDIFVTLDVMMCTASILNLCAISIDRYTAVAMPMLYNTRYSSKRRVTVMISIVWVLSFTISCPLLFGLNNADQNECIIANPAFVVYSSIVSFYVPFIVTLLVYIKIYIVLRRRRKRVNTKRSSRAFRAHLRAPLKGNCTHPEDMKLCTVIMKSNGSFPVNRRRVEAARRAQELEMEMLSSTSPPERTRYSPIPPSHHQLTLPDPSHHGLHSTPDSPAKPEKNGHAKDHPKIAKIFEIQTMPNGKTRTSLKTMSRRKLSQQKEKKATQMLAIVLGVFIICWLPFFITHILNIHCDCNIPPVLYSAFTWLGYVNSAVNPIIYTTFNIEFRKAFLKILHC
Chain of KiSS-1 receptor (Homo sapiens) (Q969F8 whole entry, looked up): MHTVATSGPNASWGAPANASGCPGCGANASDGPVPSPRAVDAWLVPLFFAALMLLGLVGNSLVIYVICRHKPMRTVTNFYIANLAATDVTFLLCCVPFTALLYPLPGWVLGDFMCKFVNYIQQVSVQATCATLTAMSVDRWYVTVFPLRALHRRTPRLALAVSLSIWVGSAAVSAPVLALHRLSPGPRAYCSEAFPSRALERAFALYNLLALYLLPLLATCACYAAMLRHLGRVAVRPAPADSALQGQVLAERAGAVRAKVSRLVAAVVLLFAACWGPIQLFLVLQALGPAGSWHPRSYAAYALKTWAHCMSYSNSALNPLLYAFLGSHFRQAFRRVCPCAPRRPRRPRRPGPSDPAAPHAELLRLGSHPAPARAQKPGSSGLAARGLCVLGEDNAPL
Chain of Muscarinic acetylcholine receptor M1 (Homo sapiens) (P11229 whole entry, looked up): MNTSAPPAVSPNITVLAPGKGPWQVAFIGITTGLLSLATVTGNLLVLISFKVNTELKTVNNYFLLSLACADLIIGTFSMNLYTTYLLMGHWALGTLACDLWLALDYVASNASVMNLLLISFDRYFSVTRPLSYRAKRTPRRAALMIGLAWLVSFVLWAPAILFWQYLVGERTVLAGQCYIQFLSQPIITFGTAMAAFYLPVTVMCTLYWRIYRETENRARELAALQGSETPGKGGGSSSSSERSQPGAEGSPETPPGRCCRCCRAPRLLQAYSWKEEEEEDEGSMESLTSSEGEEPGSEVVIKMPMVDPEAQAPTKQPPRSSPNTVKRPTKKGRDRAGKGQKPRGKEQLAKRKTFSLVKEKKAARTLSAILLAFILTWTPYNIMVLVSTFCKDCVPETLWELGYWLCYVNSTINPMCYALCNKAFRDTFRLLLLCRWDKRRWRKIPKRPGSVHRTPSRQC
Chain of 5-hydroxytryptamine receptor 2A (Homo sapiens) (P28223 whole entry, looked up): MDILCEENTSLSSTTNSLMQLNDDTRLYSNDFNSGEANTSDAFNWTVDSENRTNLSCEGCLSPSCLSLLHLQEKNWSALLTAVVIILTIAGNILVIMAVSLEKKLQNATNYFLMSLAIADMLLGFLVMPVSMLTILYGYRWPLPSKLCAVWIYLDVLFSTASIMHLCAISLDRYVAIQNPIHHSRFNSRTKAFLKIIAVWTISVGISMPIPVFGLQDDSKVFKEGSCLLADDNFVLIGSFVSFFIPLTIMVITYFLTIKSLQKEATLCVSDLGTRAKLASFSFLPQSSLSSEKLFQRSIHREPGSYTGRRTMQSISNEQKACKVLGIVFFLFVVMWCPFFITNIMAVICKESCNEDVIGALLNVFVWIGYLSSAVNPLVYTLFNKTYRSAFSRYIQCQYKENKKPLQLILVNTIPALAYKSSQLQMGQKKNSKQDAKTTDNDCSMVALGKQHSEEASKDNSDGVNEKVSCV

With `OCCCl`, the Potency entry in [1], in assay [2], in assay [3], in [4], in assay [5] and in [6] was “inactive” throughout. For the same compound, the Potency entry in assay [7], in assay [8], in assay [9], in assay [10], in assay [11] and in [12] was “inactive” throughout. Also, the Potency result in [13], in assay [14], in assay [15], in assay [16], in assay [17] and in assay [18] was “inactive” each time.

As for `N#CCCO`, the Potency entry in [1], in [2], in assay [3], in [4], in assay [19] and in [5] was “inactive” each time. For the same compound, the Potency result in [6], in [7], in assay [8], in [9], in assay [10] and in [11] was “inactive” throughout. Further, the Potency result in [12], in assay [13], in [14], in [15], in assay [16] and in [20] was “inactive” in each case. For the same compound, the Potency entry in assay [18] was “inactive”.

`C=CC(=O)NC(C)(C)CC(C)=O`: the Potency result in assay [1], in assay [2], in assay [3], in assay [4], in [19] and in assay [5] was “inactive” each time. Moreover, the Potency entry in assay [6], in [7], in assay [8], in assay [9], in assay [10] and in assay [11] was “inactive” in each case. Moreover, the Potency result in [12], in assay [13], in assay [14], in [16], in assay [17] and in assay [20] was “inactive” in each case. Also, in assay [18], the Potency result is “inactive”.

As for `COc1ccc(C=O)cc1OC`, the Potency in [1] was 69.3 µM (active) and inactive. Also, the Potency entry in assay [2], in assay [3], in assay [4], in assay [19], in [5] and in assay [6] was “inactive” throughout. Moreover, the Potency entry in assay [7], in assay [8], in [9], in assay [10], in [11] and in [13] was “inactive” throughout. Besides, the Potency result in assay [14], in assay [15], in assay [16], in assay [20] and in [18] was “inactive” each time.

On to `Cn1c(-c2ccccc2)cc(-c2ccccc2)[n+]1C`, for which the Potency entry in assay [1], in [2], in assay [3], in assay [4], in assay [19] and in assay [5] was “inactive” in each case. Moreover, the Potency entry in [6], in assay [7], in assay [8], in [10], in assay [11] and in assay [13] was “inactive” throughout. Also, the Potency entry in [15], in assay [16], in [17], in assay [20] and in [18] was “inactive” in each case. The Potency in assay [12] was 6.66 µM (active) and inactive.

In the case of `Clc1nc(Cl)nc(Nc2ccccc2Cl)n1`, the Potency entry in assay [1], in assay [2], in assay [3], in assay [4], in [19] and in assay [5] was “inactive” throughout. The Potency result in [6], in assay [7], in assay [8], in assay [10], in assay [11] and in [12] was “inactive” in each case. The Potency entry in assay [13], in [14], in assay [15], in [16], in assay [17] and in assay [20] was “inactive” in each case. In assay [18], the Potency result is “inactive”.

On to `Brc1ccc(Br)cc1`, for which the Potency result in [1], in assay [2], in assay [3], in [4], in assay [19] and in [5] was “inactive” in each case. For the same compound, the Potency result in assay [6], in [7], in [8], in assay [9], in assay [10] and in assay [11] was “inactive” in each case. Further, the Potency result in assay [12], in assay [13], in [14], in assay [15], in [16] and in assay [20] was “inactive” throughout. Further, the Potency entry in assay [18] was “inactive”.

In the case of `ClC(Cl)(Cl)C(Cl)(Cl)Cl`, the Potency result in assay [1], in assay [2], in assay [3], in assay [4], in assay [19] and in [5] was “inactive” in each case. Moreover, the Potency entry in assay [6], in assay [8], in assay [9], in assay [10], in assay [11] and in assay [12] was “inactive” throughout. The Potency entry in [13], in assay [14], in assay [15], in assay [16], in assay [20] and in assay [18] was “inactive” in each case.

Consider `C=CCN(CC=C)C(=O)C(Cl)Cl`, for which the Potency result in [1], in assay [2], in assay [3], in assay [4], in [19] and in assay [5] was “inactive” in each case. The Potency entry in assay [6], in [7], in assay [8], in [10], in assay [11] and in assay [12] was “inactive” in each case. Further, the Potency entry in assay [13], in assay [14], in assay [15], in assay [17], in [20] and in [18] was “inactive” in each case.

As to `Nc1cc(Cl)cc(Cl)c1`, the Potency result in [1], in assay [2], in assay [3], in assay [4], in [19] and in [5] was “inactive” in each case. In addition, the Potency entry in assay [6], in assay [7], in [8], in assay [9], in assay [10] and in assay [11] was “inactive” in each case. In addition, the Potency result in assay [12], in [13], in assay [14], in [16] and in [20] was “inactive” each time.

For `Nc1cccnc1`, the Potency result in assay [1], in assay [2], in assay [3], in [4], in assay [19] and in [5] was “inactive” in each case. Further, the Potency result in assay [6], in [7], in assay [8], in assay [10], in assay [11] and in assay [12] was “inactive” throughout. In addition, the Potency result in assay [14], in assay [15], in assay [16], in [20] and in assay [18] was “inactive” in each case.

(Values after PubChem BioAssay (Tox21).)
